TDP1 cell CPT – DT40-hTDP1 cell growth loss with CPT; Potency, µM (highest dose often 46.2 µM), hits mostly inhibitors; actives 12% (n = 420,000); AID 686979; chicken DT40 Tdp1-/-;hTDP1 cells + 20 nM CPT, ATP luminescence, 48 h; also: nearly all actives have a fitted effect of over 55% in size
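Cell growth measured by CellTiter-Glo luminescence after a minimum 48 h, 37 C compound exposure with 20 nM CPT in Tdp1-knockout DT40 cells stably expressing hTDP1, seeded 400/well; qHTS titration format.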
TDP1 cell noCPT – qHTS for Inhibitors of human tyrosyl-DNA phosphodiesterase 1 (TDP1): qHTS in cells in absence of CPT | DT40 Tdp1-/- hTDP1 cells, no CPT, ATP luminescence, 48 h | Potency, µM (doses to about 46.2 µM), most hits filed as inhibitors | actives 15% (n = 420,000) | AID 686978, 2013; also: nearly all actives have a fitted effect of over 55% in size
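Growth of hTDP1-complemented DT40 Tdp1-knockout cells is measured by ATP luminescence after at least 48 hr compound exposure at 37 °C, with DMSO substituting for the 20 nM CPT used in the parallel screen.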
IL-1B inflam inh – blocks inflammasome-driven IL-1 beta release; THP-1 LPS/ATP IL-1B secretion, AlphaLISA, 16 h; active compounds read low; activity change, % at 57.5 µM; actives 4.7% (n = 360,000); in the data active = activity change below about -50%; inconclusive = mostly about -30% to -49%
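Secreted IL-1B measured by AlphaLISA bead assay after 16 h compound exposure of THP-1 cells; compounds (final up to 57.5 uM) added 1 h before LPS (250 ng/mL) and ATP (1.25 mM) stimulation; lower signal means less secretion.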
HT1080-NT tox – kills 2HG-producing HT-1080-NT fibrosarcoma cells | HT-1080-NT fibrosarcoma viability, CellTiter-Glo ATP luminescence, 48 h | Potency, µM (highest dose often 46.1 µM), hits mostly cytotoxic | actives 1.6% (n = 360,000);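 also: NT is the 2HG producing partner of a matched IDH1 knockdown line; nearly all actives have a fitted effect of over 55% in size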
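Luminescent CellTiter-Glo readout after 48 hours of compound exposure at 37 degrees C defined viability of HT-1080-NT cells. Activity was normalized to DMSO wells and cell-free media wells; concentration-response curves were fitted and assigned curve classes.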
HT1080 IDH1KD tx – kills HT-1080 cells with IDH1 knockdown. Potency, µM (highest dose often 46.1 µM), most hits filed as cytotoxic. HT-1080 IDH1 knockdown viability, ATP luminescence, 48 h. actives 2% (n = 360,000). AID 686971
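After a 2 h attachment period, IDH1KD HT-1080 cells took pin-transferred compound for 48 h at 37 °C; ATP-based luminescence after 10 min room-temperature reagent incubation reported viability.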
Numbers stand for hits; i = inactive; ? = inconclusive; nt = not tested or not shown; [ ] = remark or other dose. In the library only some 19% were active in any assay of this set; here they are far more common. Unless noted, calls follow the shape of the dose curve; as a rule, active = well fitted curve in the direction sought with a large enough effect; inconclusive = small, poorly fitted or top-dose-only effect, or another doubt; inactive = no such curve, though single readings can be large; an effect the other way counts as inactive or inconclusive.

SMILES	TDP1 cell CPT	TDP1 cell noCPT	IL-1B inflam inh	HT1080-NT tox	HT1080 IDH1KD tx
Cc1c2cnccc2c(C)c2c1oc1ccccc12	?	23.1µM	-72.9	i	i
Cc1cc2c(n1-c1ccc(C(=O)NCC(C)c3ccccc3)cc1)CCCC2 (centres undefined)	23µM	15µM	nt	nt	nt
Cc1ccc(S(=O)(=O)N2CCN(c3nc(-c4ccc(CN5CCNCC5)s4)nc4ccccc34)CC2)cc1	?	22µM	nt	nt	nt
Cc1nc2sccn2c(=O)c1S(=O)(=O)NCc1ccc(F)cc1	i	i	nt	nt	nt
CSc1nc2cc(C)nn2c(-c2ccccc2Cl)c1C#N	i	i	i	i	i
CCn1c(SCC(N)=O)nc2cc(S(=O)(=O)N3CCOCC3)ccc21	i	i	i	i	i
O=C(c1ccccc1Sc1cccc2ccccc12)N1CCOCC1	13µM	20.6µM	i	i	i
COc1ccccc1C(=O)NNC(=S)NC(=O)c1ccco1	12µM	7.3µM	i	i	?
Cc1nc([N+](=O)[O-])c(C(=O)OCc2ccc(C#N)cc2)n1C	i	i	i	i	i
CCN(Cc1ccccc1)C(c1cccs1)c1nnnn1C1CCCCC1 (centres undefined)	?	29.1µM	i	?	?
CCOC(=O)c1cc(S(=O)(=O)Nc2ccc(C)cc2Cl)[nH]n1	i	i	nt	nt	nt
CCc1nc2ccc(C(=O)Nc3ccc4c(c3)OCC(=O)N4)cn2c1N(C)C(=O)Cc1ccccc1	i	i	i	i	i
O=C(NCc1ccncc1)C(=O)Nc1nccs1	i	i	i	i	i
COc1ccc(S(=O)(=O)N2CCOCC2)cc1NC(=O)CSc1nnc(C2CC2)n1N	i	i	i	i	i
COc1cc(C)c2sc3ccccc3c(=O)c2c1NCCN(C)C	6.5µM	5.8µM	nt	?	?
c1coc(Cn2c(SCc3nc4ccccc4[nH]3)nnc2-c2cccs2)c1	i	i	i	i	i
COc1ccc(Nc2cc(NCCCO)c([N+](=O)[O-])c3nonc23)cc1	i	i	i	i	i
COCCN(Cc1ccccc1)C(=O)c1ccc2c(=O)n3c(nc2c1)CCC3	i	i	i	i	i
O=C(CCNS(=O)(=O)c1ccccc1F)OCc1ccccc1Cl	i	i	i	i	i
O=C(NCCN1CCOCC1)c1ccc2c(c1)N(Cc1ccccc1F)C(=O)c1ccccc1S2	21µM	i	i	i	i
CCN(CC)C(=O)[C@H]1C[C@H](CC(=O)NC/C=C(\C)CCC=C(C)C)C(=O)N2CCc3c([nH]c4ccc(Cl)cc34)[C@]12C	?	?	i	i	i
CN(C)N1C(=O)c2c(Cl)c(Cl)c(Cl)c(Cl)c2C1=O	i	i	?	i	i
O=C(CC(=O)N/N=C\c1ccccc1)NCCc1ccccc1	i	i	i	i	i
NS(=O)(=O)c1ccc(CCNC(=O)CN2C(=O)COc3ccc(S(=O)(=O)N4CCCC4)cc32)cc1	i	i	i	i	i
Cc1ccc(CCNC(=O)c2ccc3c(c2)N(Cc2ccccc2)C(=O)c2ccccc2S3=O)cc1 (centres undefined)	16µM	15µM	nt	nt	nt
SMILES	TDP1 cell CPT	TDP1 cell noCPT	IL-1B inflam inh	HT1080-NT tox	HT1080 IDH1KD tx
CC(=O)Nc1cc(-c2ccc(N3CCN(C)CC3)cc2)cn2c(-c3ccccc3)cnc12	21µM	16µM	nt	?	21µM
CC1(c2nnc(-c3ccncc3)o2)CC(c2ccc(Cl)cc2)=NO1 (centres undefined)	20.6µM	20.6µM	i	i	i
COC(=O)[C@]12CCCCC=C1N(Cc1cccc3ccccc13)C(=O)[C@H](CC(=O)NCC13CC4CC(CC(C4)C1)C3)C2	?	?	?	?	i
CCOc1ccccc1NC(=O)C1C2CCC(O2)C1C(=O)O (centres undefined)	i	i	i	?	?
COc1ccc(NC2CCCN(C(=O)c3cn(C)c4ccccc34)C2)cc1 (centres undefined)	i	i	i	i	i
CC(C)Oc1cccc(C(=O)C2CCCN(C(=O)CCc3cnn(C)c3)C2)c1 (centres undefined)	16.4µM	?	i	i	i
Cc1ccccc1-n1c(C)cc(/C=C(\C#N)C(=O)NCC2CCCO2)c1C (centres undefined)	?	12µM	i	i	i
Nn1c(Nc2ccccc2)nc2sc3c(c2c1=O)CCCC3	?	?	i	i	i
COCc1ccc(C(=O)Nc2cccc(S(=O)(=O)N(C)c3ccccc3)c2)cc1	18.4µM	18.4µM	i	6.51µM	i
O=C(NCc1ccccc1)C(c1ccc(C(F)(F)F)cc1)n1c(=O)c(-c2ccco2)nc2ccccc21 (centres undefined)	?	21µM	i	i	i
COc1ccc(S(=O)(=O)Nc2ccc3c(c2)CC(=O)N([C@@H](C)CO)C[C@@H](C)[C@@H](CN(C)Cc2ccccc2)O3)cc1	18µM	16µM	i	i	i
Cc1ccc(NC(=O)/C=C/c2ccc([N+](=O)[O-])s2)cc1	3.3µM	3.7µM	-96	?	?
COc1ccc([C@H]2CC(=O)C=C(c3cccc(Cl)c3)C2)cc1	?	?	i	i	i
C(=C\c1ccccc1)/CN1CCN(C(c2nnnn2Cc2ccccc2)C2CC2)CC1 (centres undefined)	16µM	16µM	?	18µM	?
Clc1ccc(Cn2ncc3c(NCc4ccccc4)ncnc32)cc1	4.6µM	4.1µM	i	5.8µM	4.6µM
Cc1sc(NC(=O)c2ccc(=O)n(C)n2)nc1-c1ccccc1	?	?	?	i	i
COc1ccccc1N(CC(=O)Nc1ccccc1)S(=O)(=O)c1cccs1	i	?	i	i	i
Clc1ccc(CSc2cnnc3ccccc23)cc1Cl	?	?	i	i	i
CCOc1ccc(OCC)c(NC(=O)C2CCCN2S(=O)(=O)c2cccc3cccnc23)c1 (centres undefined)	15µM	18µM	i	i	i
COC1=C(Nc2ccc(OC)cc2)C(=O)C(OC)=C(Nc2ccc(OC)cc2)C1=O	i	i	i	i	i
Nc1nonc1-n1nnc(C(=O)N/N=C/c2ccco2)c1CSc1ccccc1	i	i	i	i	i
CCN(CC)c1ccc(/C=C/C2=C3C=CC=CC3NC=C2)cc1 (centres undefined)	?	14.1µM	nt	nt	nt
C=CCc1c(C)nc(-c2ccccc2)nc1Nc1ccc(O)cc1	?	15µM	-97	?	?
COc1ccccc1C1CN(Cc2cccc(OCCO)c2)Cc2ccccc2O1 (centres undefined)	i[9.04 µM]	?	nt	nt	nt
COc1cc(/C=C/c2ccnc3ccccc23)ccc1N(C)C	2µM	2.2µM	nt	nt	nt
CCc1ccc(OCCn2ccnc2)cc1	i	i	i	i	i

From PubChem
